An excerpt weighted towards active compounds, which were near 5.8% of everything screened.
SW480 rerep = inducers of DNA re-replication in SW480 colon cancer cells; hit rate 1.8% among 340,000; Potency, µM (titrated, usually from 46.1 µM), for the others: at the top dose re-replication activation, hits mostly activators; SW480 DNA re-replication, Hoechst DNA content imaging, 48 h; further: % of control where 0% means no effect; nearly all actives have a fitted effect of over 55% in size
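DNA re-replication was detected as more nuclei of elevated Hoechst intensity after 48 hr exposure to compound (23 nL pinned per well of 250 cells).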
KB-3-1 cytotox = kills parental KB-3-1 adenocarcinoma cells; AID 1347075; Potency, µM (top dose mostly 46.1 µM), actives largely listed as cytotoxic; hit rate 1.4% among 400,000; KB-3-1 viability, CellTiter-Glo ATP luminescence, 72 h; further: on the % scale 0 is the no-effect control and ±100 the full control effect; nearly all actives have a fitted effect of over 60% in size
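KB-3-1 parental drug-naive adenocarcinoma cells in DMEM/10% FBS, incubated 72 h at 37 C with pin-transferred compounds across a concentration series. Viability by CellTiter-Glo luminescence; concentration-response curves fitted after normalization.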
PINK1 modulator = PINK1 expression modulation. hit rate 0.2% among 410,000. Potency, µM (titrated, usually from 76.6 µM), for inactives: at the top dose activation (PINK1 increase), actives largely listed as activators. PINK1 immunofluorescence, high-content cytometry, 24 h; active means well fitted activation curve with a large enough effect; inconclusive means small, poorly fitted or top-dose-only effect; cell line not stated here; further: % of control where 0% means no effect; nearly all actives have a fitted effect of over 65% in size
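Decision-based qHTS: stable cells, 24 h exposure to five compound concentrations, CCCP as control. Fixed cells stained for PINK1 plus nuclear, mitochondrial and cell markers, cytometer read.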
MCF10A rereplic = DNA re-replication induction in MCF 10a cells. hit rate 2.9% among 350,000. Potency, µM (titrated, usually from 46.1 µM), without a hit: top-dose activity, positive = re-replication, actives largely listed as activators. AID 624296. MCF 10A DNA re-replication, Hoechst nuclear intensity, 48 h; further: % of control where 0% means no effect; nearly all actives have a fitted effect of over 50% in size
KB-V1 MDR tox = kills drug-selected multidrug resistant KB-V1 cells; Potency, µM (series often up to 46.1 µM), actives largely listed as cytotoxic; hit rate 3.4% among 400,000; KB-V1 MDR cells viability, CellTiter-Glo, 72 h; further: on the % scale 0 is the no-effect control and ±100 the full control effect; nearly all actives have a fitted effect of over 60% in size
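Cells of the MDR subline KB-V1 are plated, dosed with compound at multiple concentrations, and incubated 72 h at 37 degrees C; CellTiter-Glo is then added and luminescence read after 10 min.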
12-LOX inh = blocks human arachidonate 12S-lipoxygenase; AID 1671190; hit rate 1.1% among 580,000; purified 12hLO, xylenol orange hydroperoxide absorbance; Potency, µM (top dose mostly 108 µM), inactives show at the top dose activity change, negative = inhibition, actives largely listed as inhibitors; P18054; further: on the % scale 0 is the no-effect control and ±100 the full control effect
Target sequence (P18054 whole entry, looked up): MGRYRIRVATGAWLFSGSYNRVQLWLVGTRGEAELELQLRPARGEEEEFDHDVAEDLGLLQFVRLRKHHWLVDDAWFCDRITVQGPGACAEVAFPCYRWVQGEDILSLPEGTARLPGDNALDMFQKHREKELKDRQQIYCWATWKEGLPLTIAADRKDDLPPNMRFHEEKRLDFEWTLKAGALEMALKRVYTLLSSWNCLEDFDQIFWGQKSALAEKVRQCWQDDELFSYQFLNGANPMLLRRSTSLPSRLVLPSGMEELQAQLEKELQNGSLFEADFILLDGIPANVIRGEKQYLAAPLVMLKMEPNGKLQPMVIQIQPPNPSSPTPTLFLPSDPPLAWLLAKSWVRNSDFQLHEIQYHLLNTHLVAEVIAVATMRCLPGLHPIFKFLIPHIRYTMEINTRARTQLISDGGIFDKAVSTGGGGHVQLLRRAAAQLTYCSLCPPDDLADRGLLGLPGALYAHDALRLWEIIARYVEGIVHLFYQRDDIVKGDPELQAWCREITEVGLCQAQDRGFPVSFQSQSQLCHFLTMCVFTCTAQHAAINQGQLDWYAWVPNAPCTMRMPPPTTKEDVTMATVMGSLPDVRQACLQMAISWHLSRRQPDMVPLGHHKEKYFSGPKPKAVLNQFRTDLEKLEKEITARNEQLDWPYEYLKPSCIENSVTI
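Purified human 12hLO (150 nM final) in 25 mM Hepes, 0.01% Triton X-100, pH 7.0 was preincubated 15 min at room temperature with compound. Then 40 uM arachidonic acid was added, 30 min. Hydroperoxide was read by Fe-XO absorbance ratio 573/405 nm.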
* = called active by the depositor; i = inactive; u = inconclusive; x = no result shown; [ ] = dose if it differs, or a comment. Unless noted, the call rests on the fitted dose curve; in most records, active means well fitted curve in the direction sought with a large enough effect; inconclusive means small, poorly fitted or top-dose-only effect, or another doubt; inactive means no such curve, though single readings can be large; an effect the other way counts as inactive or inconclusive. Potency means the concentration at half of the fitted maximal effect.

SMILES	SW480 rerep	KB-3-1 cytotox	PINK1 modulator	MCF10A rereplic	KB-V1 MDR tox	12-LOX inh
COc1ccc(CCNC(=O)c2cc(-c3ccccc3OC)on2)cc1OC	2%	i	-1%[38.3 µM]	4%	u	7%
CNC(=O)c1c(NC(=O)c2ccc(S(=O)(=O)N(C)c3ccccc3)cc2)sc2c1CCN(C(C)C)C2	u	i	10%	15µM*	u	0%
Cc1cc(S(=O)(=O)NCc2ccccc2)ccc1OCC(=O)Nc1cccc([N+](=O)[O-])c1	-12%	i	-1%	u	13µM*	-2%
C/C(N)=C(/C#N)C(=O)CSc1nnc(-c2ccc3c(c2)OCO3)o1	12µM*	i	-1%[38.3 µM]	4%	i	4%
CCN(CC)c1ccc(NC(=O)c2cc(OC)cc(OC)c2)c(C)c1	4.6µM*	0.92µM*	9%	2.1µM*	1.2µM*	-12%
Cc1nn(C)c(C)c1S(=O)(=O)N(CC(=O)NCCCOC(C)C)c1ccc(C(C)C)cc1	0%	i	-2%[38.3 µM]	-1%	4.6µM*	15%
O=C(CSc1ccc(Cl)cc1)N/N=C/c1ccc([N+](=O)[O-])o1	21µM*	i	u	9.2µM*	i	40µM*
C=CCn1c(NCc2ccc(C)cc2)nc2c1c(=O)[nH]c(=O)n2C	x	x	x	x	x	-4%
O=C(c1ccc2c(=O)n(Cc3ccco3)c(=S)[nH]c2c1)N1CCN(Cc2ccccc2)CC1	1%	u	5%[38.3 µM]	u	21µM*	-13%
Cc1cccc2sc(NC(=O)c3ccc(Cl)s3)nc12	-3%	i	6%	16µM*	i	2%
COc1cccc(-c2c(-c3ccccc3OC)ncn2Cc2cccc(-c3ccccc3)c2)c1	x	u	x	x	13µM*	-17%
N#CC1=C(N)Oc2c(oc(CO)cc2=O)C1c1ccccc1[N+](=O)[O-] (centres undefined)	5.8µM*	i	1%	u	i	16µM*
O=C(NCCOc1ccccc1)C(=O)NCC1CCCO1 (centres undefined)	-6%	i	2%	3%	u	7%
Cc1cn2nc(C(=O)Nc3ccc4c(c3)OCCO4)cc2c(N(C)Cc2ccccc2)n1	x	x	x	x	x	44%
COc1cc(CNn2cn[nH]c2=S)cc(Cl)c1OCc1ccc(F)cc1	-7%	i	4%	5%	i	u
Cc1cc(C)cc(-n2c(C)cc(/C=N/NC(=O)CSc3ncccn3)c2C)c1	u	u	0%	18µM*	u	-3%
Cc1ccc(C2(CCNCc3ccc(N(C)C)cc3)CCOC(C(C)C)C2)cc1 (centres undefined)	u	u	-2%	u	u	u
O=[N+]([O-])c1cccnc1S(=O)(=O)c1ccccc1	9.2µM*	u	-1%	2.9µM*	u	0%
CCOc1ccc(CCNC(=O)c2cc3c(-c4ccc(OC)c(OC)c4)nn(C)c3s2)cc1OCC	x	i	4%	x	23µM*	u
CC(C)(C)c1ccc(CN2N=Nc3ccccc3S2(=O)=O)cc1	u	12µM*	0%	u	8.2µM*	u
O=C(NC(=S)NNC(=O)c1ccccc1O)c1ccccc1	15µM*	u	-2%	30%	i	0%
O=C(Nc1c(NC2CCCC2)c2ccccc2oc1=O)c1ccccc1F	x	x	x	x	x	46%
C=CCN(C(=O)c1csnn1)C(C(=O)NCc1ccccc1)c1cccs1 (centres undefined)	-18%	i	-1%	-20%	i	10%
COc1cccc(CN2CCCCCCNC(=O)[C@@H]3CCC[C@@H]32)c1OC	x	x	x	x	x	-1%
CCCCCn1c(CN2CCCCC2CC)nc2c1c(=O)n(C)c(=O)n2C (centres undefined)	-8%	i	0%	1%	i	0%
SMILES	SW480 rerep	KB-3-1 cytotox	PINK1 modulator	MCF10A rereplic	KB-V1 MDR tox	12-LOX inh
O=P(OC1CCCCC1)(OC1CCCCC1)C(O)c1cccnc1 (centres undefined)	-8%	u	0%	1%	i	77%
CC1CCC(NC(=O)C2CCN(C(=O)Nc3ccccc3)CC2)CC1 (centres undefined)	-1%	i	2%	u	16µM*	-8%
CCCCN(C)C(=O)c1cc(=O)[nH]c2ccccc12	x	x	x	x	x	5%
COc1ccc(CNc2ccnc(-c3cccnc3)n2)c(OC)c1	x	x	-1%	x	x	45µM*
CN(C)c1ccc(/C=C/c2sc3ccccc3[n+]2Cc2ccccc2)cc1	x	i	40µM*	x	u	x
COc1ccccc1C=NN=C(NN=Cc1ccccc1OC)NN=Cc1ccccc1OC	u	u	28µM*	26%	21µM*	u
CC(C)C1C(=O)N(Cc2cn(CCC3OCCO3)nn2)CCS(=O)(=O)N1Cc1ccc(-c2ccc(Cl)cc2)cc1 (centres undefined)	x	u	u	x	16µM*	-2%
CC(C)(O)CCc1ccc(C(=O)NCCSc2ccccn2)cc1	x	x	x	x	x	2%
Cc1ccccc1OCC(=O)Nc1ccc(N2CCN(S(C)(=O)=O)CC2)cc1	-1%	i	-2%	9%	3.7µM*	-22%
Oc1ccc(Cl)cc1C1=NNC(c2cc(Br)cc3c2OCOC3)C1 (centres undefined)	116%	u	16%	11%	i	-44%
COC(=O)c1c[nH]n2c(=O)c(Cc3ccc(F)cc3Cl)c(C)nc12	-8%	i	3%[38.3 µM]	3%	16µM*	1%
COc1cccc(/C=N/Nc2ccc(C(=O)O)cc2)c1O	-8%	16µM*	2%	-1%	u	u
COc1ccc(CNS(=O)(=O)c2ccc(N3CCCCS3(=O)=O)cc2)cc1	x	16µM*	1%	x	u	u
CCCNc1nc(-c2ccc3[nH]c(=O)oc3c2)cs1	x	x	x	x	x	13µM*
COc1ccccc1NC(=O)C1=C(C)NC(SCC(=O)c2ccccc2)=C(C#N)C1c1ccco1 (centres undefined)	u	i	1%	u	i	x
CCN(Cc1ccccc1)S(=O)(=O)c1ccc(C(=O)N(CCCN(C)C)c2nc3cc(OC)ccc3s2)cc1	u	i	-2%	16µM*	i	u
CCOc1ccc(CNC(=O)CC(C)n2ccc(C)n2)cc1 (centres undefined)	x	x	x	x	x	-1%
COc1cccc(-n2cc(CN(C)Cc3nc(Cc4cccc(F)c4)no3)cn2)c1	2%	i	3%	24%	i	u
Cc1ccc(-c2c(NC(=O)c3cccc([N+](=O)[O-])c3)oc3ccccc3c2=O)cc1	x	x	x	x	x	-11%
CCN1CCN(C(=O)c2ccc3c(c2)c(C)c(C)n3Cc2ccccc2)CC1	-2%	i	0%	u	i	-23%

Source: PubChem BioAssay (National Center for Advancing Translational Sciences (NCATS))
